{"source": "PubChem BioAssay", "note": "Activity calls are given as the source filed them. The rule behind the calls is not given here."}
{"target": "Pantothenate synthetase (Mycobacterium tuberculosis (strain ATCC 25618 / H37Rv)) (UniProt P9WIL5)", "sequence (P9WIL5 whole entry, looked up)": "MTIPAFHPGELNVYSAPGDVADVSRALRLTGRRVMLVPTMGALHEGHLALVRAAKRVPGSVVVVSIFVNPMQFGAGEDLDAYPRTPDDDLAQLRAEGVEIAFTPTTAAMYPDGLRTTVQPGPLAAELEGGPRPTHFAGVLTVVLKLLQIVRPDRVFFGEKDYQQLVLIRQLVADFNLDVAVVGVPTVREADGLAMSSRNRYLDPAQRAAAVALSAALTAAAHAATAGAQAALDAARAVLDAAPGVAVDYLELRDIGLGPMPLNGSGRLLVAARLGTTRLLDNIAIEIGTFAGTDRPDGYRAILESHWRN", "test": "Coupled enzyme confirmation of inhibitors against recombinant Mtb PanC (AID 375);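 note: 0% = full reaction with vehicle and 100% = no enzyme background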", "conditions": "coupled enzyme assay; at 10 µM, hits give high values"}
{"smiles": "COc1ccc(-c2nc(CS(=O)CC(=O)N3CCCC3)c(C)o2)cc1", "note": "(stereo not given)", "inhibition": "0% (inactive)"}
{"smiles": "CCCCc1ccc(NC(=O)N[C@H](C(=O)O)C(C)CC)cc1", "note": "(stereo not given in full)", "inhibition": "0% (inactive)"}
{"smiles": "Cc1cc(OC(=O)N2CCOCC2)cc(C)c1Cl", "inhibition": "0% (inactive)"}
{"smiles": "Cn1nc(C(=O)Nc2cccc(C(F)(F)F)c2)ccc1=O", "inhibition": "0% (inactive)"}
{"smiles": "c1cnc(NCCNc2ncccn2)nc1", "inhibition": "0% (inactive)"}
{"smiles": "COc1ccc(-c2cn3c(C)c(C(=O)Nc4cc(NC(C)=O)ccc4OC)sc3n2)cc1", "inhibition": "4% (inactive)"}
{"smiles": "Cc1cccc(NC(=O)C2CCCN2C(=O)OCC(C)C)c1C", "note": "(stereo not given)", "inhibition": "0% (inactive)"}
{"smiles": "Cc1ccc(NC(=O)COS(=O)c2ccc(C)cc2)cc1", "note": "(stereo not given)", "inhibition": "0% (inactive)"}
{"smiles": "CC(=O)NCCCCCCNC(C)=O", "inhibition": "0% (inactive)"}
{"smiles": "CC(C)(S)[C@@H](N)C(=O)O", "inhibition": "4% (inactive)"}
{"smiles": "O=C(O)CN1C(=O)C2(OCCCO2)c2ccccc21", "inhibition": "0% (inactive)"}
{"smiles": "COc1ccc2nc(S(=O)Cc3ncc(C)c(OC)c3C)[nH]c2c1", "note": "(stereo not given)", "inhibition": "4% (inactive)"}
{"smiles": "Cc1ccc(OCCN2CCN(C(=O)CCC(=O)Nc3nnc(C)s3)CC2)cc1", "inhibition": "1% (inactive)"}
{"smiles": "CCC(=O)N1CCc2cc(S(=O)(=O)CCC(=O)Nc3ccc(C)c(F)c3)ccc21", "inhibition": "0% (inactive)"}
{"smiles": "CCN=C1SC(CC(=O)Nc2ccccc2)C(=O)N1CC", "note": "(stereo not given)", "inhibition": "5% (inactive)"}
{"smiles": "CCCN(CCC)S(=O)(=O)c1ccc(C(=O)Nc2nnc(-c3cccc(OC)c3)o2)cc1", "inhibition": "6% (inactive)"}
{"smiles": "Cc1ccccc1Cn1cc(/C=N/n2cnnc2)c2ccccc21", "inhibition": "0% (inactive)"}
{"smiles": "O=C(O)c1ccc(-n2nc(C(F)(F)F)c3c2-c2ccoc2CC3)cc1", "inhibition": "0% (inactive)"}
{"smiles": "Cn1c(CN2CCOCC2)nc2cc(NC(=O)c3ccccc3Cl)ccc21", "inhibition": "5% (inactive)"}
{"smiles": "OC(CNCC1COc2ccccc2O1)COCc1cccs1", "note": "(stereo not given)", "inhibition": "0% (inactive)"}
{"smiles": "CCS(=O)(=O)N1CCC(C(=O)N2CCOCC2)CC1", "inhibition": "2% (inactive)"}
{"smiles": "O=C(Nc1ccc(Cl)cc1)C1CC=CCC1C(=O)OCC(F)(F)C(F)F", "note": "(stereo not given)", "inhibition": "0% (inactive)"}
{"smiles": "O=C(COc1ccccc1)Nc1nc2ccccc2[nH]1", "inhibition": "0% (inactive)"}
{"smiles": "O=c1c2c(nc3nc(CCc4ccccc4)[nH]n13)CCC2", "inhibition": "9% (inactive)"}
{"smiles": "COc1cccc(C2C3=C(N=C4SCC(=O)N42)c2ccccc2CC3)c1OC", "note": "(stereo not given)", "inhibition": "4% (inactive)"}
{"smiles": "CCOc1ccc(NC(=O)CN(C)S(=O)(=O)c2cccs2)cc1", "inhibition": "13% (inactive)"}
{"smiles": "COc1ccc(N2C(=O)C3C4C=CC(C4)C3C2=O)nn1", "note": "(stereo not given)", "inhibition": "8% (inactive)"}
{"smiles": "N#Cc1cnc(SCC(=O)Nc2ccccc2C(F)(F)F)nc1N", "inhibition": "4% (inactive)"}
{"smiles": "O=C(c1ccco1)c1nnn(Cc2ccccc2)c1-c1ccccc1", "inhibition": "1% (inactive)"}
{"smiles": "Cc1cc(C(=O)CSc2nnc(-c3ccccc3)n2C)c(C)n1C", "inhibition": "0% (inactive)"}
{"smiles": "Cc1ccc(Cn2c(CN3CCOCC3)nc3c2c(=O)n(C)c(=O)n3C)cc1", "inhibition": "0% (inactive)"}
{"smiles": "O=C(CCSc1ccccc1)Nc1ccc(S(=O)(=O)N2CCOCC2)cc1", "inhibition": "7% (inactive)"}
{"smiles": "CCN(CC)CCCC1(CN)OCCc2ccccc21", "note": "(stereo not given)", "inhibition": "0% (inactive)"}
{"smiles": "CCC(=O)N1CCN(c2nc(-c3ccccc3)c3c(c2C#N)CCCC3)CC1", "inhibition": "4% (inactive)"}
{"smiles": "Cc1cc(NC(=O)CSc2nnc(COc3cccc(C)c3C)n2Cc2ccco2)no1", "inhibition": "0% (inactive)"}
{"smiles": "CCOC(=O)c1ccc(N2C(=O)C3CC=CCC3C2=O)cc1", "note": "(stereo not given)", "inhibition": "1% (inactive)"}
{"smiles": "COCCCN1C(=O)C(=O)/C(=C(/O)c2ccc(OCC(C)C)cc2C)C1c1cccnc1", "note": "(stereo not given)", "inhibition": "0% (inactive)"}
{"smiles": "Cc1cc(NC(=O)CCC(=O)N(CC(=O)NC2CCCC2)Cc2ccc(F)cc2)no1", "inhibition": "0% (inactive)"}
{"smiles": "CC1(C(=O)CSc2nc3ccccc3s2)CCC(=O)O1", "note": "(stereo not given)", "inhibition": "0% (inactive)"}
{"smiles": "CCCC(=O)n1nc(-c2ccc(OC)cc2)nc1N", "inhibition": "2% (inactive)"}
